This is an account of results in PubChem BioAssay.

By inhibition is commonly meant the relative decrease from the control value, in per cent.

Structures are written as SMILES. “And” between values parts separate entries of the source, which are not always exact repeats. Equal values may be shown once. The source made the active and inactive calls.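 The calls were made as follows: active = inhibition at or above 50% relative to wild type and mutant plate controls; inactive = inhibition below 50%.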

The nature of this assay: loss of swimming-algae plug formation – whole organism, Chlamydomonas reinhardtii, WT vs cilia-less mutant, absorbance, 96-well, primary screen (AID 463189).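 Also: 0% = wild type cc124 cells in DMSO and 100% = ciliumless bld1 mutant cells.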 To be noted: Chlamydomonas reinhardtii gravitaxis, OD600 absorbance, 2 days; at 10 µM; active compounds read high.
As to `S=C(Nc1ccccc1)Nc1nccs1`, the inhibition is 7.29% (inactive). Take `Oc1cc2c(c(Cl)c1O)CCNCC2c1ccccc1` (stereo unspecified): the inhibition was 6.8% (inactive).

On to `COCc1nc2c([nH]1)c(=O)n(C)c(=O)n2CC(C)C`, for which the inhibition was 1.31% (inactive).

`O=c1[nH]c2ccccc2c2ccccc12`: the inhibition was 6.93% (inactive). Take `C#CCn1c(=O)c2c(ncn2C)n(C)c1=O`: the inhibition was 3.25% (inactive). `C/C(=C\c1ccc(C(=O)O)cc1)c1ccc2c(c1)C(C)(C)CCC2(C)C`: the inhibition was 9.5% (inactive). In the case of `N[C@@H](CCCC(=O)O)C(=O)O`, the inhibition is 6.53% (inactive).

For the compound `N#Cc1cc2nc(O)c(O)nc2cc1[N+](=O)[O-]`, the inhibition is 1.78% (inactive). Consider `CN1CCc2cccc3c2C1Cc1ccc(O)c(O)c1-3` (stereo unspecified), for which the inhibition was -7.51% (inactive).

For `Cc1cccc(C)c1OCC(N)C(C)C` (stereo unspecified), the inhibition is 9.25% (inactive).

Regarding `COc1cc2c(cc1C(F)(F)F)N(C(=O)Nc1cc(F)cc(-c3cccnc3)c1)CC2`, the inhibition was 0.852% (inactive). On to `CCC(=O)c1ccc2c(c1)N(CCCN(C)C)c1ccccc1S2`, for which the inhibition was 46.1% (inactive). The value for `N[C@H](C(=O)O)c1cc(O)cc(O)c1` was -2.67% (inactive); that for `O=C(O)CCC(=O)N1CCCC1C(=O)O` (stereo unspecified) was 0.347% (inactive). As to `O[Si](CCCN1CCCCC1)(c1ccc(F)cc1)C1CCCCC1` (stereo unspecified), the inhibition is -1.85% (inactive). On to `CC(C)(C)[C@]1(O)CCN2C[C@H]3c4ccccc4CCc4cccc(c43)[C@@H]2C1`, for which the inhibition was 3.49% (inactive) and -7.42% (inactive). Turning to `NCCCCCCNS(=O)(=O)c1cccc2c(Cl)cccc12`, the inhibition is 7.85% (inactive). As to `CCCCCC(O)CCCC(=O)O` (stereo unspecified), the inhibition is -1.48% (inactive).

As to `CC(C)(C)c1cc(/C=C(\C#N)C(N)=S)cc(C(C)(C)C)c1O`, the inhibition was 35.4% (inactive). Take `CC(C)(C=O)Cc1cc(C(C)(C)C)c(O)c(C(C)(C)C)c1`: the inhibition is -3.35% (inactive). As for `CN(C)CCN(Cc1cccs1)c1ccccn1`, the inhibition is 2.59% (inactive). Next, `OC(CN1CCN(c2cccc(Cl)c2)CC1)C(c1ccccc1)c1ccccc1` (stereo unspecified): 4.93% (inactive); `COC(=O)c1c(C)[nH]c(C)c1C(=O)c1ccccc1Cc1ccccc1`: 0.163% (inactive); `O=C(O)CC1CCCc2ccccc2C1O` (stereo unspecified): 4.59% (inactive). The value for `CCN1CCCC1CNC(=O)c1cc(S(N)(=O)=O)ccc1OC` (stereo unspecified) was 2.91% (inactive). On to `CCCC(C(=O)OCCN(CC)CC)(c1ccccc1)c1ccccc1`, for which the inhibition is 4.83% (inactive).
